Experimental findings from PubChem BioAssay (NCATS) are described below.

“And” between values parts separate entries of the source, which are not always exact repeats. Identical values can stand only once. Records with an inconclusive call do not appear. The source made the active and inactive calls. Unless noted, calls come from the whole dose curve; as a rule, active = well fitted curve in the direction sought with a large enough effect; inconclusive = small, poorly fitted or top-dose-only effect, or another doubt; inactive = no such curve, though single readings can be large; an effect the other way counts as inactive or inconclusive.

The target in assay [1] is Cytochrome P450 2D6 (Homo sapiens) (UniProt P10635). The assay can be described thus: Cytochrome P450 family 2 subfamily D member 6 (CYP2D6) small molecule antagonists: luciferase biochemical (cell-free) qHTS assay (AID 1645840; active = well fitted curve in the direction sought with a large enough effect in the repeat runs; an effect the other way counts as inactive or inconclusive; note: nearly all actives have a fitted effect of over 55% in size). The gist of the method:
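P450-Glo luminescent screen: recombinant CYP2D6 enzyme–proluciferin substrate mix preincubated with compound 10 min at room temperature, then NADPH regeneration added for 1 h at room temperature. Detection reagent added for 20 min; luciferin light read as relative luminescence units.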
A general note: Quantitative high-throughput screening tests each substance at several concentrations.

In assay [2] the target is Cytochrome P450 2C9 (Homo sapiens) (UniProt P11712). Nature of the assay: Cytochrome P450 family 2 subfamily C member 9 (CYP2C9) small molecule antagonists: luciferase biochemical (cell-free) qHTS assay (AID 1645842; active = well fitted curve in the direction sought with a large enough effect in the repeat runs; an effect the other way counts as inactive or inconclusive; note: nearly all actives have a fitted effect of over 55% in size). In short, it runs like this: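 Luminescence, after 20 min with luciferin detection reagent, reflected CYP2C9 turnover during a 1 h NADPH-driven reaction at 37C. Enzyme-substrate mix contained 0.4% bovine serum albumin and was preincubated with compound 10 min at room temperature.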

Assay [3] can be described thus: Primary qHTS for inhibitors of nuclear receptor binding SET domain protein 2 (NSD2) in an isogenic RCH-ACV NSD2 p.E1099K mutant (9B) (AID 1645876). Note: nearly all actives have a fitted effect of over 70% in size.
The nature of assay [4]: Primary qHTS for inhibitors of nuclear receptor binding SET domain protein 2 (NSD2) in an RCH-ACV wild type WT cells (2C) (AID 1645877). Note: nearly all actives have a fitted effect of over 70% in size.
Potency is the fitted concentration of half-maximal effect.

Sequence of Cytochrome P450 2D6 (Homo sapiens) (P10635 whole entry, looked up): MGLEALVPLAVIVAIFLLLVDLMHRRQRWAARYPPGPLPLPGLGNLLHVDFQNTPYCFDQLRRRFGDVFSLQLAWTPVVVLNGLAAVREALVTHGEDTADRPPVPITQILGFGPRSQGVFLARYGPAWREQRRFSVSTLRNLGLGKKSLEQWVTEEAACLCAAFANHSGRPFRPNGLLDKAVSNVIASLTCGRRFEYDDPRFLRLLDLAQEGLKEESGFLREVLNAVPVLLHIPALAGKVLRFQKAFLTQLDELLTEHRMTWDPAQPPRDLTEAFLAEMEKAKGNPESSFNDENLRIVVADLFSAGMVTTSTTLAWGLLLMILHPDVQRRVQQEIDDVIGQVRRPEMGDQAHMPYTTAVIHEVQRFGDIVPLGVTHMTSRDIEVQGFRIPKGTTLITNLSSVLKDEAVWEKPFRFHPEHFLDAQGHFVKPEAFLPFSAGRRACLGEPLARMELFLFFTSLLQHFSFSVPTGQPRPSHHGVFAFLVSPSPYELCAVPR
Sequence of Cytochrome P450 2C9 (Homo sapiens) (P11712 whole entry, looked up): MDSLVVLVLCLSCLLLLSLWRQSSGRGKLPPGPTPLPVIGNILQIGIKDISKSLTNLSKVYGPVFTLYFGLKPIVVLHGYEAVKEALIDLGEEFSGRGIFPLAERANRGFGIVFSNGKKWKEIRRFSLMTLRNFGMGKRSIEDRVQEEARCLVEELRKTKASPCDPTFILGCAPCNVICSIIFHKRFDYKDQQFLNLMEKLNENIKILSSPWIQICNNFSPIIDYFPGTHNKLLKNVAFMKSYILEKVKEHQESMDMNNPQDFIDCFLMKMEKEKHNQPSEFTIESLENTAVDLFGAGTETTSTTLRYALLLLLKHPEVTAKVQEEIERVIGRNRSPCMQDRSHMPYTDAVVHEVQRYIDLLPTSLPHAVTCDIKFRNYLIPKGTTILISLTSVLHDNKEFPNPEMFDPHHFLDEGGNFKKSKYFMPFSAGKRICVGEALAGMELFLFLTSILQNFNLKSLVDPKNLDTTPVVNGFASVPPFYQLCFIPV

For `CC(=O)N1CCN(CCOc2ccc(C3CCN(C4=Nn5c(nnc5C(F)(F)F)CC4)CC3)cc2)CC1`, in assay [1], the Potency entry was “inactive”. The Potency in assay [2] is 12 µM (active); in assay [3], 5.15 µM (active); in assay [4] it was 6.49 µM (active).
For the molecule `Clc1ccc(Cn2c(Cc3ccccc3)nc3ccccc32)cc1`, the Potency in assay [1] is 10.7 µM (active); in assay [2] it was 9.52 µM (active); in assay [3], 11.5 µM (active); in assay [4], 18.3 µM (active).
The corresponding values for `Cc1cc(N2CCOCC2)ccc1Nc1nc(NC2CCCCC2)c2[nH]cnc2n1` are “inactive”, 13.5 µM (active), 1.29 µM (active) and 8.33 µM (active).
The matching figures for `CN(C)C(=O)NC1(c2ccccc2)CCN(CCC[C@]2(c3ccc(Cl)c(Cl)c3)CCCN(C(=O)c3ccccc3)C2)CC1`: 3.38 µM (active), 21.3 µM (active), 3.25 µM (active) and 2.9 µM (active).
The matching figures for `CCn1c(=O)c(-c2ccc(-c3cncs3)cc2Cl)cc2cnc(Nc3ccc(N4CCN(C)CC4)cc3)nc21`: “inactive”, 6.01 µM (active), 2.31 µM (active) and 2.59 µM (active).
Regarding `C#CC(=O)N(c1ccc(OC)cc1OC)C(C(=O)NCC(=O)OCC)c1cccs1` (centres undefined), the Potency in assay [1] was 12 µM (active); in assay [2], 12 µM (active); in assay [3] it was 0.183 µM (active); in assay [4] it was 0.0649 µM (active).
As to `CCCc1cc(C)[nH]c(=O)c1CNC(=O)c1cc(-c2ccnc(N3CCN(C)CC3)c2)cc2c1cnn2C(C)C`, the Potency in assay [1] is 23.9 µM (active); in assay [2] it was 13.5 µM (active); in assay [3], 12.9 µM (active) and 16.6 µM (active); in assay [4], 9.16 µM (active) and 16.6 µM (active).
Regarding `COc1ccc(CNc2nc(N(CCO)CCO)nc3c2ncn3C(C)C)cc1`, in assay [1], the Potency entry was “inactive”. For the same molecule, the figures for the Potency in assay [2], in assay [3] and in assay [4] were 3.79 µM (active), 7.42 µM (active) and 5.25 µM (active), respectively.
`CN(C)Cc1ccc(-c2cnn3c(-c4cccc(NC(=O)c5cccc(C(F)(F)F)c5)c4)ccnc23)cc1`: the Potency is 13.5 µM (active) in assay [1], 7.56 µM (active) in assay [2], 3.65 µM (active) in assay [3] and 4.09 µM (active) in assay [4].
Consider `O=C(Nc1ccc(CN2CCOCC2)cc1)c1ccc(-c2cccc(Cl)c2)o1`, for which the Potency was 15.1 µM (active) in assay [1], 19 µM (active) in assay [2], 16.3 µM (active) in assay [3] and 11.5 µM (active) in assay [4].
As to `CC(C)CCNc1ncccc1C(=O)N1CCN(Cc2ccccc2)CC1`, the Potency in assay [1] is 5.35 µM (active); in assay [2] it was 10.7 µM (active). The Potency result in assay [3] and in assay [4] was “inactive” throughout.
For the molecule `Cc1cc2occ(CN(C)CCN(C)Cc3cn(-c4cccc(C(F)(F)F)c4)c4ccccc34)c(=O)c2cc1C`, the Potency in assay [1] is 4.77 µM (active); in assay [2], 21.3 µM (active); in assay [3] it was 7.28 µM (active); in assay [4] it was 7.28 µM (active).
Take `N#CC(CCCN1CCC(O)(c2ccc(Cl)cc2)CC1)(c1ccccc1)c1ccccc1`: the Potency was 0.536 µM (active) in assay [1], 23.9 µM (active) in assay [2], 5.15 µM (active) in assay [3] and 6.49 µM (active) in assay [4].
For the molecule `COCc1c(Cl)ccc2c1CC[C@H]2c1ncc[nH]1`, the Potency in assay [1] was 1.9 µM (active); in assay [2], 21.3 µM (active). Moreover, the Potency entry in assay [3] and in assay [4] was “inactive” in each case.
Regarding `C#CCOc1ccc2c(c1)c(-c1ccc(C(C)C)cc1)nc(=O)n2C(C)C`, the Potency in assay [1] was 23.9 µM (active); in assay [2], 2.68 µM (active); in assay [3], 8.17 µM (active); in assay [4], 11.5 µM (active).
On to `CC#CC(=O)Nc1ccc2ncnc(Nc3cccc(Br)c3)c2c1`, for which the Potency result in assay [1] and in assay [2] was “inactive” throughout. Moreover, the Potency in assay [3] is 1.29 µM (active) and 1.3 µM (active); in assay [4], 1.03 µM (active) and 1.16 µM (active).
Take `COc1ccc(Cl)c(Nc2ncnc3cc(OCC4CCN(C)CC4)c(OC)cc23)c1`: the Potency result in assay [1] and in assay [2] was “inactive” throughout. Moreover, the Potency in assay [3] and in assay [4] was 13.2 µM (active) in each case.
For `CCc1ccccc1OC[C@@H](O)CN[C@H]1CCCc2ccccc21`, the Potency in assay [1] is 0.477 µM (active); in assay [3], 16.3 µM (active); in assay [4], 10.3 µM (active). Moreover, the Potency result in assay [2] is “inactive”.
The corresponding values for `CCNC(=O)c1noc(-c2cc(Cl)c(O)cc2O)c1-c1ccc(OC)cc1` are 26.8 µM (active), 0.129 µM (active), 0.115 µM (active) and 3.38 µM (active).
For `CC(C)(C)c1ccc(-c2nc3c(N4CCN(Cc5ccc6nccnc6c5)CC4)cccc3[nH]2)cc1`, the Potency result in assay [1] was “inactive”. Also, the figures for the Potency in assay [2], in assay [3] and in assay [4] were 2.13 µM (active), 9.16 µM (active) and 11.5 µM (active), respectively.
The corresponding values for `CC1=C(C(=O)OC2CCCCC2)C(c2ccc([N+](=O)[O-])cc2)C2=C(CC(C)(C)CC2=O)N1` (centres undefined) are 21.3 µM (active), 12 µM (active), “inactive” and “inactive”.
